The nature of test [1]: optical density shifts of acrAB sulA E. coli – strain DRC41, OD650, 48 h, E. coli filamentation inducer project, primary screen (AID 1152).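 Further: E. coli MC1000 strain DRC41 lacking acrAB efflux pump and sulA.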 The settings on record: higher = more signal, called active from +8 up or from −8 down.
Test [2] is described as follows: probe aLefty1 binding on compound microarray – biochemical, small-molecule microarray, 635/667 nm fluorescence, primary screen (AID 1153).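 Further: score merges spot fluorescence with signal-to-noise ratio from the scanned slide images.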 The settings on record: higher = more signal.
Test [3] is described as follows: plasmodial surface anion channel blockers, osmotic lysis – cell-based, P. falciparum Indochina, OD700, 1 h, primary screen (AID 1154). The note with it: P. falciparum Indochina infected RBC osmotic lysis, higher = more signal, called active from +8 up or from −8 down.
Test [4] in a line: plasmodial surface anion channel blockers, osmotic lysis – cell-based, P. falciparum Indochina, OD700, 2 h, primary screen (AID 1155).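 Further: lysis reports solute entry through the parasite surface anion channel PSAC.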 The settings on record: P. falciparum Indochina infected erythrocytes, higher = more signal, called active from +8 up or from −8 down.
Test [5] can be described thus: changes in parasitized red cell lysis, either direction – P. falciparum Indochina, OD700, 3 h, PSAC antagonist project, primary screen (AID 1156). The note with it: P. falciparum-infected erythrocytes, osmotic lysis, higher = more signal, called active from +8 up or from −8 down.
Test [6] can be described thus: plasmodial surface anion channel blockers, osmotic lysis – cell-based, P. falciparum Indochina, OD700, 18 h, primary screen (AID 1157). The settings on record: P. falciparum Indochina infected erythrocytes, osmotic lysis OD700, 18 h; higher = more signal, called active from +8 up or from −8 down.
A short description of test [7]: S6 kinase pathway phospho-S6 level changes – cell-based, A549, cytoblot, luminescence, serum-stimulated, primary screen (AID 1158).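 Further: serum-stimulated A549 lung adenocarcinoma cells; signal is phosphorylated S6 detected by cytoblot immunostaining with HRP secondary.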 The note with it: 5 h, higher = more signal.
The target of test [8] is NADPH oxidase 2 (Homo sapiens) (UniProt P04839). Briefly: compounds shifting NOX2 Amplex Red fluorescence – cell-based, HEK293-NOX2, PMA-stimulated, NOX inhibitor project, primary screen (AID 1159). Further: test concentration not given here. The settings on record: 45 min, higher = more signal, called active from +8 up or from −8 down.
Test [9] concerns the target NADPH oxidase 4 (Homo sapiens) (UniProt Q9NPH5). Briefly: compounds shifting NOX4 Amplex Red fluorescence – cell-based, HEK293-NOX4, tetracycline-induced, NOX inhibitor project, primary screen (AID 1160). The settings on record: HEK293-NOX4, Amplex Red H2O2 fluorescence, 45 min; higher = more signal, called active from +8 up or from −8 down.
The target of test [10] is NADPH oxidase 5 (Homo sapiens) (UniProt Q96PH1). Briefly: compounds shifting NOX5 Amplex Red fluorescence – cell-based, HEK293-NOX5, NOX inhibitor project, primary screen (AID 1161). The settings on record: HEK293-NOX5, ionomycin, 45 min, higher = more signal.
Test [11] can be described thus: compound effects on lung adenocarcinoma cell viability – A549, calcein-AM fluorescence, 48 h, basal, profiling panel (AID 1162). Further: test concentration not given here. The settings on record: higher = more signal.
A short description of test [12]: compound effects on differentiated 3T3-L1 adipocyte viability – cell-based, 3T3-L1 adipocytes, calcein-AM fluorescence, 48 h, basal, profiling panel (AID 1163). Further: test concentration not given here. The note with it: 3T3-L1 adipocytes viability, higher = more signal.
A short description of test [13]: compound effects on hepatocellular carcinoma cell viability – HepG2, calcein-AM fluorescence, 48 h, basal, profiling panel (AID 1164). Further: test concentration not given here. The note with it: higher = more signal.
Test [14] in a line: compound effects on multiple myeloma cell viability – MM1S, calcein-AM fluorescence, 48 h, basal, profiling panel (AID 1165).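 Further: viability of MM1S multiple myeloma cells under basal unstimulated conditions; test concentration not given here.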 The settings on record: higher = more signal.
Test [15] can be described thus: calcein-AM signal in unstimulated myeloma cells – cell-based, calcein-AM fluorescence, 48 h, PK04 Diversity Set, profiling panel (AID 1166).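 Further: cells grown under basal conditions without added stimulus; test concentration not given here.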 The note with it: RPMI8226 myeloma viability, higher = more signal.
Test [16] is described as follows: JC-1 mitochondrial signal, unstimulated HepG2 cells – cell-based, JC-1 fluorescence, 24 h, 100 nL compound, profiling panel (AID 1167). Further: test concentration not given here. The note with it: HepG2 mitochondrial potential, higher = more signal.
Test [17] can be described thus: JC-1 mitochondrial signal, unstimulated adipocytes – cell-based, JC-1 fluorescence, 3T3-L1 adipocytes, 24 h, 100 nL compound, profiling panel (AID 1168). Further: test concentration not given here. The note with it: JC-1 mitochondrial fluorescence, higher = more signal, called active from +8 up or from −8 down.
Test [18] can be described thus: JC-1 mitochondrial signal, unstimulated myeloma cells – cell-based, JC-1 fluorescence, RPMI8226, 24 h, 100 nL compound, profiling panel (AID 1169). Further: test concentration not given here. The settings on record: JC-1 mitochondrial potential fluorescence, higher = more signal.
Test [19] in a line: JC-1 mitochondrial signal, unstimulated MM1S myeloma – cell-based, JC-1 fluorescence, 24 h, 100 nL compound, profiling panel (AID 1170). Further: test concentration not given here. The settings on record: MM1S mitochondrial potential, higher = more signal.
Test [20] in a line: resazurin metabolic signal in A549 cells – cell-based, resazurin fluorescence, 24 h, PK04 Diversity Set, profiling panel (AID 1171). Further: test concentration not given here. The settings on record: A549 viability, higher = more signal, called active from +8 up or from −8 down.

Structures are written as SMILES. Calls of active or inactive are those of the source.

NADPH oxidase 5 (Homo sapiens), sequence (Q96PH1 whole entry, looked up): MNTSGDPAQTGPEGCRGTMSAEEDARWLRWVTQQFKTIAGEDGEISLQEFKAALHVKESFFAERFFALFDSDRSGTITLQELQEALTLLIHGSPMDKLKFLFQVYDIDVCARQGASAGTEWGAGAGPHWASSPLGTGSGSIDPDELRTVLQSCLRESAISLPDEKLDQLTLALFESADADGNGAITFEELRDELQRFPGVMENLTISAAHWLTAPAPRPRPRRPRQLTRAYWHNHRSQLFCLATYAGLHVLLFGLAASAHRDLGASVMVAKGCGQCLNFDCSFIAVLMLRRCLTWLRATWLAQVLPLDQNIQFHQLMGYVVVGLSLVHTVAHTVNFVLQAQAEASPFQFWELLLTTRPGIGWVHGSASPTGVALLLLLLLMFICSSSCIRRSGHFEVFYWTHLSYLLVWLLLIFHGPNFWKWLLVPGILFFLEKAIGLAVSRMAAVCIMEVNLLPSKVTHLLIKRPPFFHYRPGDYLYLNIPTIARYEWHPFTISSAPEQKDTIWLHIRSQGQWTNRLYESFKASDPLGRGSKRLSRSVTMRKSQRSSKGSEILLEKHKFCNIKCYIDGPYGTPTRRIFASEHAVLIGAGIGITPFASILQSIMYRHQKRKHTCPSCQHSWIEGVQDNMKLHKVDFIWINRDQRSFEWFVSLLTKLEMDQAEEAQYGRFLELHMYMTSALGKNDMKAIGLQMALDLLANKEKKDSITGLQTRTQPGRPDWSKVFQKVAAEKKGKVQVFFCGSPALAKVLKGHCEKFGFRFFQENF
NADPH oxidase 2 (Homo sapiens), sequence (P04839 whole entry, looked up): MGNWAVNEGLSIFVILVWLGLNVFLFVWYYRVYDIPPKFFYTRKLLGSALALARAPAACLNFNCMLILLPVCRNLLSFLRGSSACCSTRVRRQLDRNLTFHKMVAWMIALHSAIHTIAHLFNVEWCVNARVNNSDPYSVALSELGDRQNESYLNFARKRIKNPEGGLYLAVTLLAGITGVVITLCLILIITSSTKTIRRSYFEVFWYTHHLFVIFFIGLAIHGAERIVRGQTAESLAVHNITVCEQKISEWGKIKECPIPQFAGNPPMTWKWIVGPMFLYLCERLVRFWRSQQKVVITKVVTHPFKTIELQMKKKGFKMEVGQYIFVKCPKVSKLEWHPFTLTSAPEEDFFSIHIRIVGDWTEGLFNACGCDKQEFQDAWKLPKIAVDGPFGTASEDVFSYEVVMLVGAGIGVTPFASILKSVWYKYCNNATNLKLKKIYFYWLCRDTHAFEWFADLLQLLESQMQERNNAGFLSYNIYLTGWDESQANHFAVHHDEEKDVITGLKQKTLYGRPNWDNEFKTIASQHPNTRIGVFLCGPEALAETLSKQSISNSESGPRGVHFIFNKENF
NADPH oxidase 4 (Homo sapiens), sequence (Q9NPH5 whole entry, looked up): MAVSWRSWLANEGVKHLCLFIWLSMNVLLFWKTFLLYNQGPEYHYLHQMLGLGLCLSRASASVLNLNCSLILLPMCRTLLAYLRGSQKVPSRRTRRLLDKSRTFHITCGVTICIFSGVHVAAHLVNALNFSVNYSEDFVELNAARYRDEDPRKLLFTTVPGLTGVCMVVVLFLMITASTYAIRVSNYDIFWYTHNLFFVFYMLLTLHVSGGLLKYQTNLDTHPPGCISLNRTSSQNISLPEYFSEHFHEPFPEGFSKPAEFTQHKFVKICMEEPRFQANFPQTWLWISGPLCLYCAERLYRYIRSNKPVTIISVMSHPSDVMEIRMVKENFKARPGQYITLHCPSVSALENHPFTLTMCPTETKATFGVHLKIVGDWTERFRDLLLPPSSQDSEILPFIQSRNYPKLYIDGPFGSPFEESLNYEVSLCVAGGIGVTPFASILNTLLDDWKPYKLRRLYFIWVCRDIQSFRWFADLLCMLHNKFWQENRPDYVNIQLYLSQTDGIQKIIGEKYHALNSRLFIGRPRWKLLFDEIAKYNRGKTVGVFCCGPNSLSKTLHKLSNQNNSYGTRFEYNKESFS

With `CN1C(=O)C2C=CC(C(O)c3ccc(I)cc3)N(NC(=O)OC(C)(C)C)C2C1=O` (stereo not given), the z-score in test [1] is -1.55 (inactive); in test [3], 0.365 (inactive); in test [4] it was 0.214 (inactive); in [5], -0.43 (inactive); in test [6] it was 1 (inactive); in test [7], -1.09. Further, the z-score in test [8] was -1.01 (inactive); in test [9], -0.982 (inactive); in test [10], -0.411; in test [11], -0.872; in test [12] it was -0.692; in test [13] it was -1.28. The z-score is -0.0342 in test [14]; -0.297 in test [15]; -1.56 in test [16]; -0.474 (inactive) in test [17]; -0.698 in test [18]; 0.804 in [19]. Also, the z-score in test [20] was -0.312 (inactive). The composite z-score in test [2] worked out at 0.317.
In the case of `CC(=O)OC[C@H]1O[C@@H](ON=C(C)CCN2CCc3nc(-c4ccccc4)c(-c4ccccc4)cc3C2)[C@H](OC(C)=O)[C@@H](OC(C)=O)[C@@H]1OC(C)=O`, the z-score is -1.59 (inactive) in test [1]; 1.12 (inactive) in test [3]; 0.327 (inactive) in test [4]; 0.993 (inactive) in test [5]; 0.465 (inactive) in [6]; -0.225 in test [7]. Besides, the z-score in test [8] is -1.13 (inactive); in [9], 0.55 (inactive); in test [10], -3.13; in test [11], -0.21; in [12], 0.565; in test [13], 0.69. For the same compound, the z-score in [14] is -0.0213; in test [15], -0.162; in test [16], 1.11; in test [17], -1.19 (inactive); in test [18] it was -0.522; in [19], 0.231. Moreover, the z-score in test [20] is -0.282 (inactive). The composite z-score in test [2] is 0.0355.
As to `CCc1cc2c(nc1CC)CCN(CCC(C)=NOC(C)CN1CCCc3nc(C)c(C)cc31)C2` (stereo not given), the z-score in test [1] is -1.97 (inactive); in test [3], 2.25 (inactive); in test [4] it was -0.0243 (inactive); in test [5], 0.0813 (inactive); in test [6] it was 0.146 (inactive); in test [7], -1.08. Moreover, the z-score is -1.41 (inactive) in test [8]; -0.293 (inactive) in test [9]; -1.86 in test [10]; 0.566 in test [11]; -0.326 in [12]; 0.595 in test [13]. Also, the z-score in [14] was -2.4; in test [15] it was -0.305; in test [16] it was 1.31; in test [17] it was -0.415 (inactive); in test [18] it was -0.668; in [19] it was -0.342. Moreover, in [20], the z-score was 0.103 (inactive). In [2], this compound gave a composite z-score of 0.876.
As for `O=C1C2=CC[C@H]3C(=O)N(Cc4ccc5c(c4)OCO5)C(=O)[C@H]3[C@H]2[C@H](O)[C@@H]2O[C@H]12`, the z-score is 0.0561 (inactive) in test [1]; -1 (inactive) in test [3]; -0.507 (inactive) in test [4]; -0.906 (inactive) in [5]; 0.0094 (inactive) in test [6]; 0.116 in [7]. Besides, the z-score was -0.382 (inactive) in test [8]; -0.111 (inactive) in [9]; 0.104 in [10]; -0.227 in [11]; 0.447 in test [12]; 0.162 in test [13]. For the same compound, the z-score in test [14] is 0.351; in [15], -0.196; in [16] it was -0.275; in test [17], 0.00654 (inactive); in [18] it was -0.223; in [19], -0.398. In addition, the z-score in test [20] is -0.763 (inactive). The compound further came in with a composite z-score in test [2] of -0.0464.

(Values after PubChem BioAssay.)
